Screens deposited in PubChem BioAssay by National Center for Advancing Translational Sciences (NCATS).
Many of the other results were omitted from the sample, so hits are more common in it than they were.
nsP2pro primary – Primary qHTS for inhibitors of NSP2Pro chikungunya virus (CHIKV) | Polyprotein P1234 (Chikungunya virus (strain S27-African prototype)), Q8JUX6 | FRET peptide cleavage, nsP2pro, fluorescence 1 h | Potency, µM (highest dose often 24.9 µM), hits mostly inhibitors | 1.1% of 31,000 active | AID 1964107, 2024; also: nearly all actives have a fitted effect of over 60% in size
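FRET cleavage of 2.5 uM peptide 2 by 150 nM CHIKV protease domain at pH 8.0 (Tris, Tween 20). Compounds at 7 concentrations (up to 25 uM) preincubated 15 min. Fluorescence read after 1 h at room temperature.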
nsP2 cell sec – Secondary cell base assay for inhibitors of NSP2Pro Chikungunya virus (CHIKV); Potency, µM (highest dose often 51.1 µM), usual class: inhibitors; cell-based CHIKV nsP2 protease reporter assay; AID 1964100, 2024; 10% of 450 active; shares compounds with nsP2pro primary; also: nearly all actives have a fitted effect of over 70% in size
NSP2 full ctr – Selectivity profile for inhibitors of NSP2Pro chikungunya virus (CHIKV): Full length NSP2 enzyme counterscreen (CHIKV-NSP2); Full-length CHIKV NSP2 protease enzymatic counterscreen; Potency, µM (series often up to 50.7 µM), actives largely listed as inhibitors; shares compounds with nsP2pro primary; 39% of 410 active; also: nearly all actives have a fitted effect of over 65% in size
Furin counterscr – Selectivity profile for inhibitors of NSP2Pro chikungunya virus (CHIKV): Human furin counterscreen | shares compounds with nsP2pro primary | Recombinant human furin enzymatic counterscreen, fluorogenic substrate | Potency, µM (top dose mostly 50.6 µM), hits mostly inhibitors | 6% of 410 active | AID 1964102, 2024
NS23 peptide cs – Selectivity profile for inhibitors of NSP2Pro chikungunya virus (CHIKV): Endogenous NS2/3 peptide Counterscreen; shares compounds with nsP2pro primary; Purified CHIKV nsP2 protease, endogenous NS2/3 peptide cleavage; Potency, µM (top dose mostly 51 µM), usual class: inhibitors; 34% of 410 active; AID 1964103, 2024; also: nearly all actives have a fitted effect of over 55% in size
Papain counter – Selectivity profile for inhibitors of NSP2Pro chikungunya virus (CHIKV): Papain Counterscreen. Potency, µM (series often up to 51 µM), usual class: inhibitors. shares compounds with nsP2pro primary. AID 1964104, 2024. purified papain protease activity, enzymatic inhibition. 5% of 410 active
nsP2pro conf qHTS – Confirmatory qHTS for inhibitors of NSP2Pro chikungunya virus (CHIKV); Potency, µM (highest dose often 25.5 µM), hits mostly inhibitors; shares compounds with nsP2pro primary; 43% of 410 active; CHIKV nsP2 protease enzymatic activity, qHTS; also: nearly all actives have a fitted effect of over 75% in size
HCV NS3 4A cs – Selectivity profile for inhibitors of NSP2Pro chikungunya virus (CHIKV): NS34A-HCV Counterscreen; shares compounds with nsP2pro primary; HCV NS3/4A protease biochemical counterscreen; Potency, µM (series often up to 50.9 µM), most hits filed as inhibitors; 20% of 410 active; also: nearly all actives have a fitted effect of over 55% in size
Large screens that a line does not name were inactive (follow-up assays come after a bar, where shown); ! = not active in a repeat. Calls follow the shape of the full dose curve.

CC(=O)NC1CC2(CCN(C(=O)CCCNC(=O)OC(C)(C)C)CC2)Oc2ccccc21 (centres undefined)	nsP2pro primary inconclusive | nsP2 cell sec inactive | NSP2 full ctr inactive | Furin counterscr inactive | NS23 peptide cs inconclusive | Papain counter inactive | nsP2pro conf qHTS inconclusive | HCV NS3 4A cs inconclusive
C=C1C(=O)OC2CC3(C)C(CC12)C(C)=CC(O)C3OC(C)=O (centres undefined)	none
C=C1C(=O)O[C@@H]2[C@H]1[C@H](O)C[C@]1(C)[C@@H](O)CC=C(C)[C@@H]21	nsP2pro primary inconclusive | nsP2 cell sec inconclusive | NSP2 full ctr inactive | Furin counterscr inactive | NS23 peptide cs inactive | Papain counter inactive | nsP2pro conf qHTS inactive | HCV NS3 4A cs inactive
CNc1nccc(-c2cccc3ccccc23)n1	none
CCOC(=O)C(Cc1ccccc1)NC(=O)Cn1nnc(-c2ccc(C)cc2)n1 (centres undefined)	none
C=C1C(=O)O[C@@H]2C3=C(C)CCC[C@]3(C)CC[C@@]12O	nsP2pro primary 3.1µM | nsP2 cell sec inconclusive | NSP2 full ctr inconclusive | Furin counterscr inactive | NS23 peptide cs 18µM | Papain counter inactive | nsP2pro conf qHTS inconclusive | HCV NS3 4A cs inactive
CN1C(=O)NC(c2ccccc2Cl)C2=C1CCCC2=O (centres undefined)	none
CCCc1ccc(OCC(=O)Nc2scc(-c3cccs3)c2C(=O)OC)cc1	none
C=CC(C)(O)CC/C=C(\C)C(=O)OC1CC2(C(=O)O)CCC3(C)C(=CCC4C5(C)CCC(OC6OC(COC7OCC(O)C(O)C7O)C(O)C(OC7OCC(O)C(O)C7O)C6OC6OC(CO)C(O)C(O)C6OC6OCC(O)C(O)C6O)C(C)(C)C5CCC43C)C2CC1(C)C (centres undefined)	none
O=C(Nc1cc(-c2ccncc2)nn1-c1ccccc1)c1ccc(Cl)cc1	none
O=C(O)[C@H]1C2CCC(CC2)[C@@H]1Nc1nc(-c2c[nH]c3ncc(F)cc23)ncc1F	nsP2pro primary inconclusive | nsP2 cell sec inactive | NSP2 full ctr inactive | Furin counterscr inactive | NS23 peptide cs inactive | Papain counter inconclusive | nsP2pro conf qHTS inconclusive | HCV NS3 4A cs inactive
Clc1ccc(N2C[C@H]3CC[C@@H](C2)N3)nn1	nsP2pro primary 5µM | nsP2 cell sec inactive | NSP2 full ctr 4.1µM | Furin counterscr inconclusive | NS23 peptide cs 15µM | Papain counter inconclusive | nsP2pro conf qHTS 3.6µM | HCV NS3 4A cs inactive
O=C(c1ccc(Cl)s1)N1CCC(n2cnnc2-c2ccccc2)C1 (centres undefined)	none
O=C(c1ccccc1)N(Cc1ccco1)Cc1cccs1	none
O=C(/C=C/c1ccc(O)c(O)c1)OC[C@H]1O[C@@H](OC2CCCCC2O)[C@H](O)[C@@H](O)[C@@H]1O (some centres undefined)	none
C[C@@H](CO)Nc1cc2c(cc1[S+](=O)([O-])Nc1ccc(Cl)c(Cl)c1)CCC(=O)N2	none
CO/N=C(\C(=O)N[C@@H]1C(=O)N2C(C(=O)O)=C(CSc3cnns3)CS[C@H]12)c1csc(N)n1	none
COC(=O)c1ccc2c(c1)S(=O)(=O)N=C2Sc1cc(C)ccc1C	none
Cc1c(C(=O)OCC2CCCCC2)[nH]c2c1C(=O)CC(c1ccc(F)cc1)C2 (centres undefined)	none
C=CC(=O)N1C/C(=C\c2ccc([N+](=O)[O-])cc2)C(=O)/C(=C/c2ccc([N+](=O)[O-])cc2)C1	nsP2pro primary 3.5µM! | nsP2 cell sec inconclusive | NSP2 full ctr inconclusive | Furin counterscr inactive | NS23 peptide cs 2.9µM | Papain counter inactive | nsP2pro conf qHTS inconclusive | HCV NS3 4A cs inactive
c1cncc(-c2ccc3ncnc(NCc4cccs4)c3c2)c1	none
CC1=C(c2ccc(C)c(C)c2)S(=O)(=O)N=C1N1CCC(C(=O)Nc2ccc(Cl)cc2)CC1	none
C=C1C(=O)O[C@@H]2C3C(=C(C)[C@@H](O)[C@@H](OC(=O)/C(=C/C)COC(C)=O)[C@@H]12)C(=O)[C@H]1O[C@@]31C (some centres undefined)	nsP2pro primary 2.2µM | nsP2 cell sec inconclusive | NSP2 full ctr 7.1µM | Furin counterscr inactive | NS23 peptide cs 3.2µM | Papain counter inactive | nsP2pro conf qHTS 2.2µM | HCV NS3 4A cs inactive
O=C(NC[C@@H]1CN(c2ccc(N3CCOCC3=O)cc2)C(=O)O1)c1ccc(Cl)s1	none
Cc1ccc(OCCn2c(CCNC(=O)c3cccc4[nH]ccc34)nc3ccccc32)cc1	none
O=C(O)c1cc(O)c2c(c1)C(=O)c1cccc(O)c1C2=O	nsP2pro primary inconclusive | nsP2 cell sec inactive | NSP2 full ctr inactive | Furin counterscr inactive | NS23 peptide cs inactive | Papain counter inconclusive | nsP2pro conf qHTS inactive | HCV NS3 4A cs inactive
O=C(Nc1ccc(-c2nc3ccccc3[nH]2)cc1)c1ccc2sccc2c1	none
COc1ccc(CC(=O)Nc2ccc(S(=O)(=O)Nc3cc(C)on3)cc2)cc1C	none
COC(=O)C12CCC(C)C(C)C1C1=CCC3C4(C)CCC(OC(C)=O)C(C)(C)C4CCC3(C)C1(C)CC2 (centres undefined)	none
O=C1c2ccccc2C(=O)N1Cc1ccccc1	none
O=C1Nc2ccccc2/C1=C/c1cccc(C(=O)O)c1	none
CC1C2=CC(=O)OC2(O)CC2C1C(OC(=O)c1ccccc1)C(OC(=O)c1ccccc1)C1(O)C2(C)CCC(O)C1(C)C(=O)O (centres undefined)	nsP2pro primary 2.3µM | nsP2 cell sec inactive | NSP2 full ctr inactive | Furin counterscr inactive | NS23 peptide cs inactive | Papain counter inactive | nsP2pro conf qHTS inactive | HCV NS3 4A cs inactive
O=C(c1ccco1)n1nc(-c2ccccc2)nc1NCc1ccc(Cl)cc1	none
CC(=O)N1c2nc(-c3ccco3)nn2C2(CCCCC2)[C@@H]2CCCC[C@@H]21	none
Cc1ccc(C#Cc2cc(-c3nn(-c4nc(C(=O)O)cs4)c(CC4CC4)c3Cc3ccc(S(N)(=O)=O)c(F)c3)ccc2F)o1	nsP2pro primary 4µM | nsP2 cell sec 0.13µM | NSP2 full ctr inconclusive | Furin counterscr inactive | NS23 peptide cs inactive | Papain counter 23µM | nsP2pro conf qHTS inactive | HCV NS3 4A cs inactive
CCOC(=O)c1[nH]c2c(c1C)CCC(c1ccco1)C2 (centres undefined)	none
CCOC(=O)c1ccc2nc(C)cc(Nc3cccc(C(=O)O)c3)c2c1	none
Cn1c(CCCC(=O)O)nc2cc(N(CCCl)CCCl)ccc21	nsP2pro primary 9.9µM | nsP2 cell sec inactive | NSP2 full ctr 16µM | Furin counterscr inactive | NS23 peptide cs inconclusive | Papain counter inactive | nsP2pro conf qHTS 8µM | HCV NS3 4A cs inconclusive
CC(=O)Oc1cc2c(s1)CCN(C(C(=O)C1CC1)c1ccccc1F)C2 (centres undefined)	nsP2pro primary inconclusive | nsP2 cell sec inactive | NSP2 full ctr inconclusive | Furin counterscr inactive | NS23 peptide cs inconclusive | Papain counter inconclusive | nsP2pro conf qHTS inconclusive | HCV NS3 4A cs inactive
CN1CCC(c2c[nH]c3ccc(NC(=O)c4ccc(F)cc4)cc23)CC1	none
Nc1ncnc2c1ncn2CCNCCCCCO	none
